In PubChem BioAssay AID1159580 (chemical genetic matrix, 2015):
The campaign covered roughly 5,500 compounds. About 2,000 (36%) were called active. Another 18% or so got no clear call; they are omitted. No stated cut-off is given here; in the data, active means normalized growth mostly below about 0.91 (no sharp cut-off); inconclusive means no clear call, values can overlap the other calls; inactive means mostly above about 0.92. Some of the results follow.

Test: chemical genetic growth profiling, strain panel (AID 1159580);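 further: tested at 20 µM; growth read once vehicle control cultures reached saturation at 30 °C; 1 = growth at the plate median or of vehicle wells; lower values mean less growth of the strain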
Details: growth OD

Measured: normalized growth

COC(=O)[C@H]1[C@H]2C[C@H]3c4[nH]c5cc(OC)ccc5c4CCN3C[C@H]2C[C@@H](OC(=O)c2cc(OC)c(OC)c(OC)c2)[C@@H]1OC
inactive: S. cerevisiae deletion strains, locus YKL009W, strain mrt4, active compounds read low 0.991 | S. cerevisiae deletion strains, locus YKL068W, active compounds read low 0.995 | S. cerevisiae deletion strains, locus YKL085W, strain MDH1 (second series), active compounds read low 1 | S. cerevisiae deletion strains, locus YKL085W, strain MDH1, active compounds read low 1 | S. cerevisiae deletion strains, locus YKL160W, strain elf1, active compounds read low 0.995 | S. cerevisiae deletion strains, locus YKR001C, strain vps1, active compounds read low 1.01 | S. cerevisiae deletion strains, locus YKR026C, strain gcn3, active compounds read low 0.994 | S. cerevisiae deletion strains, locus YKR091W, strain srl3, active compounds read low 1.02 | S. cerevisiae deletion strains, locus YLL001W, strain dnm1, active compounds read low 1.03 | S. cerevisiae deletion strains, locus YLL026W, active compounds read low 1.02 | S. cerevisiae deletion strains, locus YLL041C, strain sdh2, active compounds read low 1.01 | S. cerevisiae deletion strains, locus YLR027C, strain aat2, active compounds read low 1.01 | S. cerevisiae deletion strains, locus YLR039C, strain RIC1, active compounds read low 0.971 | S. cerevisiae deletion strains, locus YLR058C, strain SHM2, active compounds read low 0.992 | S. cerevisiae deletion strains, locus YLR102C, strain apc9, active compounds read low 0.981 | S. cerevisiae deletion strains, locus YLR113W, strain HOG1, active compounds read low 0.988 | S. cerevisiae deletion strains, locus YLR221C, strain rsa3, active compounds read low 1 | S. cerevisiae deletion strains, locus YLR258W, strain gsy2, active compounds read low 1.01 | S. cerevisiae deletion strains, locus YLR262C, strain YPT6 (second series), active compounds read low 1 | S. cerevisiae deletion strains, locus YLR262C, strain YPT6, active compounds read low 1 | S. cerevisiae deletion strains, locus YLR268W, strain sec22, active compounds read low 0.987 | S. cerevisiae deletion strains, locus YLR320W, strain mms22, active compounds read low 1.01 | S. cerevisiae deletion strains, locus YLR330W, strain CHS5, active compounds read low 0.992 | S. cerevisiae deletion strains, locus YLR342W, strain FKS1 (second series), active compounds read low 1.04 | S. cerevisiae deletion strains, locus YLR342W, strain FKS1, active compounds read low 1.01 | S. cerevisiae deletion strains, locus YLR357W, strain rsc2, active compounds read low 1 | S. cerevisiae deletion strains, locus YLR370C, strain arc18, active compounds read low 1.01 | S. cerevisiae deletion strains, locus YLR371W, strain rom2, active compounds read low 1 | S. cerevisiae deletion strains, locus YLR384C, strain iki3, active compounds read low 0.998 | S. cerevisiae deletion strains, locus YLR418C, strain cdc73, active compounds read low 0.998 | S. cerevisiae deletion strains, locus YML016C, strain PPZ1, active compounds read low 0.998 | S. cerevisiae deletion strains, locus YML032C, strain rad52, active compounds read low 0.991 | S. cerevisiae deletion strains, locus YML120C, strain ndi1, active compounds read low 1.01 | S. cerevisiae deletion strains, locus YML124C, strain tub3, active compounds read low 1.01 | S. cerevisiae deletion strains, locus YMR058W, strain fet3, active compounds read low 1.01 | S. cerevisiae deletion strains, locus YMR078C, strain ctf18, active compounds read low 1 | S. cerevisiae deletion strains, locus YMR125W, strain sto1, active compounds read low 1.02 | S. cerevisiae deletion strains, locus YMR129W, active compounds read low 0.999 | S. cerevisiae deletion strains, locus YMR205C, strain PFK2, active compounds read low 1.02 | S. cerevisiae deletion strains, locus YMR223W, strain ubp8, active compounds read low 1.02 | S. cerevisiae deletion strains, locus YMR231W, strain pep5, active compounds read low 1.01 | S. cerevisiae deletion strains, locus YMR263W, strain SAP30, active compounds read low 0.98 | S. cerevisiae deletion strains, locus YMR307W, strain GAS1, active compounds read low 1.16 | S. cerevisiae deletion strains, locus YNL067W, strain RPL9B, active compounds read low 0.961 | S. cerevisiae deletion strains, locus YNL071W, strain lat1, active compounds read low 1.02 | S. cerevisiae deletion strains, locus YNL128W, strain TEP1, active compounds read low 0.954 | S. cerevisiae deletion strains, locus YNL153C, strain GIM3, active compounds read low 0.99 | S. cerevisiae deletion strains, locus YNL183C, strain NPR1, active compounds read low 0.909 | S. cerevisiae deletion strains, locus YNL209W, strain ssb2, active compounds read low 1.01 | S. cerevisiae deletion strains, locus YNL233W, strain BNI4, active compounds read low 0.981 | S. cerevisiae deletion strains, locus YNL248C, strain rpa49, active compounds read low 1 | S. cerevisiae deletion strains, locus YNL250W, strain rad50, active compounds read low 0.985 | S. cerevisiae deletion strains, locus YNL271C, strain bni1, active compounds read low 1.02 | S. cerevisiae deletion strains, locus YNL298W, strain CLA4, active compounds read low 0.996 | S. cerevisiae deletion strains, locus YNL307C, strain MCK1, active compounds read low 0.987 | S. cerevisiae deletion strains, locus YNL322C, strain KRE1 (second series), active compounds read low 1.01 | S. cerevisiae deletion strains, locus YNL322C, strain KRE1, active compounds read low 1 | S. cerevisiae deletion strains, locus YNR049C, strain mso1, active compounds read low 1.02 | S. cerevisiae deletion strains, locus YNR052C, strain pop2, active compounds read low 0.995 | S. cerevisiae deletion strains, locus YOL012C, strain htz1 2.11 | S. cerevisiae deletion strains, locus YOL147C, strain pex11, active compounds read low 0.984 | S. cerevisiae deletion strains, locus YOR001W, strain rrp6, active compounds read low 1.01 | S. cerevisiae deletion strains, locus YOR061W, strain CKA2, active compounds read low 0.998 | S. cerevisiae deletion strains, locus YOR069W, strain VPS5, active compounds read low 1 | S. cerevisiae deletion strains, locus YOR070C, strain gyp1, active compounds read low 1.02 | S. cerevisiae deletion strains, locus YOR080W, strain dia2, active compounds read low 1.01 | S. cerevisiae deletion strains, locus YOR083W, strain WHI5, active compounds read low 0.987 | S. cerevisiae deletion strains, locus YOR106W, strain vam3, active compounds read low 1 | S. cerevisiae deletion strains, locus YOR136W, strain idh2, active compounds read low 0.997 | S. cerevisiae deletion strains, locus YOR144C, strain elg1, active compounds read low 1.01 | S. cerevisiae deletion strains, locus YOR184W, strain ser1, active compounds read low 1.01 | S. cerevisiae deletion strains, locus YOR231W, strain MKK1, active compounds read low 0.948 | S. cerevisiae deletion strains, locus YOR265W, strain rbl2, active compounds read low 1.02 | S. cerevisiae deletion strains, locus YOR270C, strain vph1, active compounds read low 1.08 | S. cerevisiae deletion strains, locus YOR290C, strain snf2, active compounds read low 0.971 | S. cerevisiae deletion strains, locus YOR316C, strain cot1, active compounds read low 0.989 | S. cerevisiae deletion strains, locus YPL051W, strain arl3, active compounds read low 0.977 | S. cerevisiae deletion strains, locus YPL055C, strain LGE1, active compounds read low 0.978 | S. cerevisiae deletion strains, locus YPL078C, strain atp4, active compounds read low 1 | S. cerevisiae deletion strains, locus YPL106C, strain sse1, active compounds read low 0.999 | S. cerevisiae deletion strains, locus YPL240C, strain hsp82, active compounds read low 1.03 | S. cerevisiae deletion strains, locus YPL256C, strain CLN2, active compounds read low 0.977 | S. cerevisiae deletion strains, locus YPR119W, strain clb2, active compounds read low 0.994 | S. cerevisiae deletion strains, locus YPR141C, strain kar3, active compounds read low 1.01 | S. cerevisiae deletion strains, locus YPR163C, strain tif3, active compounds read low 0.989 | S. cerevisiae deletion strains, locus YPR167C, strain met16, active compounds read low 0.998 | S. cerevisiae deletion strains, strain wtn01, active compounds read low 0.992 | S. cerevisiae strains, strain wild type, active compounds read low 1
